# High-throughput results: PubChem, National Center for Advancing Translational Sciences (NCATS)
# This is a sample that favours compounds with a hit; in the whole collection about 7.9% have one here.
# Lassa entry inh – Lassa virus entry inhibition; 1.2% of 300,000 active; Potency, µM (doses to about 37.9 µM), for the others: at the highest dose activity change, negative = inhibition, most hits filed as inhibitors; AID 540256; Lassa virus pseudotype entry inhibition, cell reporter; calls by dose curve; tested in HEK293 cells; further: potency means the concentration at half of the fitted maximal effect; nearly all actives have a fitted effect of over 50% in size
# HCMV antiviral – human cytomegalovirus inhibition; HFF cells, HCMV-luciferase reporter, 72 h; active compounds read low; activity change, negative = inhibition, % at 57.5 µM; 4.5% of 410,000 active; in the data active means activity change below about -60%; inconclusive means no clear call, values can overlap the other calls; inactive means above about -39%
#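 Two compound doses tested in HFFs infected with HCMV-luciferase, MOI 1 PFU/cell, 72 h at 37C. Lysate luminescence read with OneGlo; data normalized against buffer-only and 10uM Salinomycin inhibitor controls.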
# FMDV inh – antivirals against foot and mouth disease virus; FMDV antiviral cell-based qHTS; Potency, µM (series often up to 57.9 µM), for the others: at the highest dose activity change, negative = inhibition, most hits filed as inhibitors; 1.2% of 410,000 active; AID 1159524; calls by dose curve; tested in HEK293T cells; further: read-out not given here; potency means the concentration at half of the fitted maximal effect; nearly all actives have a fitted effect of over 45% in size
# HCV inhibitor – inhibitors of hepatitis C virus infection. Potency, µM (top dose mostly 41.8 µM), inactives show at the highest dose activity change, negative = inhibition, hits mostly inhibitors. 3.4% of 340,000 active. AID 651820. Huh7.5.1 HCVcc-Cre infection, luciferase reporter, 44 h; active means well fitted inhibition curve with a large enough effect; inconclusive means small, poorly fitted or top-dose-only effect, or another doubt; inactive means no such curve, though single readings can be large or run the other way; further: potency means the concentration at half of the fitted maximal effect
#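 Infectious HCV cell culture screen: compound-treated cells (1,000/well, pre-plated 4 h) are infected with HCVcc-Cre at roughly 0.5 moi and grown 44 h. Infection is quantified by luciferase signal after 15 min substrate incubation at room temperature.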
# MARV entry inh – blocks Marburg virus binding to or entry into cells; Potency, µM (titrated, usually from 37.8 µM), for inactives: at the top dose activity change, negative = inhibition, usual class: inhibitors; Marburg virus pseudotyped entry inhibition, cell reporter; 1.8% of 300,000 active; calls by dose curve; tested in HEK293 cells; further: potency means the concentration at half of the fitted maximal effect
# Starred values were filed as active, the others as inactive; ? = inconclusive; / = not tested or not shown; + = active, no number; ! = a repeat was not active; [ ] = dose if it differs, or a comment. On the % scale 0 is the no-effect control and ±100 the full control effect.
SMILES,Lassa entry inh,HCMV antiviral,FMDV inh,HCV inhibitor,MARV entry inh
CCOC(=O)COc1ccc(C)cc1C(=O)c1ccn2nc(-c3ccc(C)cc3)cc2n1,25%[46.1 µM],1,-20%,/,0%[46.1 µM]
Cc1oc(-c2ccc(Cl)cc2)nc1CN1CCC(C(=O)N2CCN(Cc3ccccc3)CC2)CC1,/,-32,0%,-21%,6%
Cc1cc(C(=O)COC(=O)C2=COCCO2)c(C)n1-c1ccc2c(c1)OCO2,-1%,13,7%,-17%,1%
Cc1cccc(N/N=C/c2ccc(O)c(O)c2O)c1,/,?,10%,14%,/
O=C(Cc1ccc(Cl)cc1)Nc1cccc(S(=O)(=O)Nc2ccccc2F)c1,?,-7,-5%,14%,-27%
COc1ccc(CCN2C(=O)c3ccccc3NC2c2cc(Cl)c(O)c(OC)c2)cc1 (configuration not stated),5.6µM*,-20,-5%,-13%,?
Cc1c(C(=O)Nc2ccc(F)c(F)c2)oc2ccc(S(=O)(=O)N3CCC4(CC3)OCCO4)cc12,11%[46.1 µM],1,-23%,/,/
CC(C)(C)C(=O)NC(=S)NNC(=O)c1ccncc1,-19%[46.1 µM],29,-18%,-8%,?
O=C(Nc1ccc(OCC(F)(F)C(F)F)c(C(F)(F)F)c1)c1ccc(Cl)cc1,?,-95*,?,7.9µM*,16µM*
CC(=O)N1CCN(CC(=O)NC(=O)Nc2ccc3c(c2)OCCO3)CC1,-18%,21,-3%,27%,-1%
COC(=O)[C@H]1[C@H](CO)[C@H]2Cn3c(cccc3=O)[C@@H]1N2CC1CCCCC1,/,-13,/,/,/
C#CCN1C(=O)[C@@H](C)[C@@](C#N)(C(=O)OC)[C@H]1c1ccc(OC)cc1,/,1,/,/,/
CN(C)c1cccc2c1c(NC(=O)c1ccc(F)cc1)nn2C,/,-5,-27%,10%,/
O=C1CC(=C(c2ccccc2)c2ccccc2)C(=O)N1CCCCN1CCN(c2cccc(Cl)c2)CC1,?,3,?,11µM*,?
O=[N+]([O-])c1ccc2c(c1)C(=NO)c1cc(Cl)c(Cl)cc1-2,-5%[46.1 µM],?,0%,11µM*,?
COc1cc(/C=N/NC(=O)c2nc(-c3ccccc3)n(-c3ccccc3)n2)ccc1O,-10%,-34,-17%,2%,36%
O=C(NC1CC1)[C@@H]1C[C@H](Sc2nc3ccccc3[nH]2)CN1CC1CCCCC1,/,/,-9%,/,/
CCOc1ccccc1C(=O)NCCCN1CCN(CCCNC(=O)c2ccccc2OCC)CC1,?,6,6%,10µM*!,22%
CN(CCC#N)C(=O)COC(=O)c1ccc2[nH]c3c(c2c1)CCCC3,?,-73*,9%,?,?
Cc1ccc(CNC(=O)O[C@H]2CC[C@@]34CCCN3C(=O)CCC[C@H]4[C@H]2Cc2ccccc2)cc1,/,-1,/,/,/
O=C(CCS(=O)(=O)Cc1ccccc1)Nc1ncc([N+](=O)[O-])s1,8%[46.1 µM],-96*,42%,?,?
CCOc1ccc(N(CC(=O)Nc2cccc(N(C)S(C)(=O)=O)c2)S(=O)(=O)c2ccccc2)cc1,?,-64*,16%,?,?
CC(C)c1ccc(NC(=O)Cn2nnc(C(=O)NCc3ccco3)c2N)cc1,18%[46.1 µM],-16,-15%,0%,13%[46.1 µM]
O=C(NCCC1=CCCCC1)C1CCN(S(=O)(=O)c2ccccc2)CC1,-1%[46.1 µM],-5,-6%,8%,?
O=Nc1c(O)c2ccccc2c2ccccc12,/,-98*,11µM*,?,/
SMILES,Lassa entry inh,HCMV antiviral,FMDV inh,HCV inhibitor,MARV entry inh
O=C(CS(=O)(=O)c1cccc2nsnc12)N1CCN(c2ccc(F)cc2)CC1,-1%[46.1 µM],-14,-7%,/,/
COC(=O)CSc1nc2cc(Cl)ccc2c(=O)n1C1CCCC1,-33%,86,-21%,-18%,-19%
COc1ccc(OC)c(NC(=O)Cn2cc(C#N)c3cc(Br)ccc32)c1,-11%,-66*,?,?,-26%
COc1ccc(C=C2c3ccccc3C(=O)c3ccccc32)c(OC)c1,/,-88*,/,/,/
COc1cc(CN2C(=O)CC[C@@H]3CN(Cc4ccccn4)CC[C@@H]32)cc(OC)c1OC,/,/,-4%,/,/
CCOC(=O)N1CCN(S(=O)(=O)c2ccc(C(=O)N(CCCN(C)C)c3nc4ccc(Cl)cc4s3)cc2)CC1,/,8,-10%,11µM*,/
Cc1cccc(NC(=O)C2CCCN(S(=O)(=O)c3ccc4c(c3)oc(=O)n4C)C2)c1 (configuration not stated),7%,+!,23%,-19%,?
COc1ccc(CN(CC(O)COCc2ccccc2)S(=O)(=O)c2ccccc2Br)cc1OC (configuration not stated),/,-22,-8%,11µM*,/
NC(=O)c1cc(-c2ccccc2)nc(N2CCCCCC2)n1,-12%,-13,-25%,2%,-18%
COc1ccc(NC(=O)CSc2ccc(-c3sc(C)nc3C)nn2)cc1,?,31,?,?,4%
COc1ccc2[nH]c(C(=O)N/N=C/c3ccccc3OC)cc2c1,/,-3,-5%,-10%,/
COc1ccc2[nH]c3nc(SCC(=O)NNC(=O)c4ccc(OC)c(OC)c4)nnc3c2c1,-1%,-15,7.1µM*,1%,1%
COc1ccc(/C=C/C(=O)Nc2cccc(S(=O)(=O)NC3=NCCCCC3)c2)cc1,/,-5,8%,?,/
C=CCCC(=O)N[C@H]1CC[C@@]23CCCN2C(=O)CCC[C@H]3[C@H]1Cc1ccccc1,/,26,/,/,/
CS(=O)(=O)Nc1ccc(C2=NN(C(=O)c3ccco3)C(c3cccc(F)c3)C2)cc1 (configuration not stated),?,?,-14%,?,11µM*
COc1cccc(OC)c1OCCN1CCC(C(=O)NC(c2ccc3c(c2)OCO3)c2ccccn2)CC1 (configuration not stated),/,-61*,-6%,/,/
COc1ccc(S(=O)(=O)N(CC(=O)Nc2ccc(S(=O)(=O)N3CCOCC3)cc2)c2ccccc2)cc1,?,-85*,-24%,5.6µM*,?
CCOc1ccc(CCNC(=O)Cn2c(-c3cccs3)cc3cc(F)ccc32)cc1OCC,11µM*,-4,-42%,/,?
O=C(CSCC(=O)Nc1ccccc1)N/N=C/c1c(O)ccc2ccccc12,26µM*,-104*,30%,10µM*,?
CCn1c(NCc2ccco2)nc2c1c(=O)n(C)c(=O)n2C,17%,24,-22%,7%,0%
Nc1c(C(=O)Nc2ccccc2Cl)c2ccccn2c1C(=O)c1ccccc1,30%[46.1 µM],15,-10%,/,-1%[46.1 µM]
COc1ccc(CCNC(=O)Cn2cnc3scc(-c4ccccc4)c3c2=O)cc1OC,/,-102*,-18%,-19%,/
Fc1ccc(CNCCc2c[nH]c3ccccc23)cc1,-26%[46.1 µM],2,0%,-10%,10µM*
C=CCNC(=O)c1onc(CSc2ccc(F)c(F)c2)c1C(=O)NCC=C,/,-66*,-12%,-26%,/
COC(=O)c1c(OCc2ccccn2)cc(=O)n2c1CCN(C(=O)c1n[nH]c3c1CCCC3)CC2,/,/,-11%,/,/
CC(NC(=O)c1cc(COc2ccc3ncccc3c2)on1)c1ccc(F)cc1 (configuration not stated),/,-85*,1.8µM*,2.2µM*,/
CCN(CC)C(=O)c1cccc(NC(=O)c2cc(C3CC3)nc3c2cnn3C(C)C)c1,/,-34,-22%,7.1µM*,/
